SKKanGAS inh – blocks kanamycin growth of S. pyogenes SKKanGAS strain. BacTiter-Glo, 6 h. inhibition, % at 7.5 µM. actives 1.3% (n = 300,000);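 active = mean replicate score, as percent of positive control median, at least 50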;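 note: strain carries kanamycin resistance gene driven by streptokinase promoter and grows in 40 µg/ml kanamycin; loss of luminescence reflects streptokinase promoter inhibition or plain growth inhibition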
tim10-1 inh – tim10-1 yeast growth inhibition; inhibition, % at 20 µM; AID 463190; S. cerevisiae tim10-1 ts strain growth, BacTiter-Glo, 24 h; actives 2.2% (n = 330,000);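 active = inhibition of at least 40%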;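 note: mutant grown at 25 °C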
tim23-1 inh – inhibits growth of tim23-1 mutant yeast | AID 463212 | S. cerevisiae tim23-1 growth, BacTiter-Glo luminescence, 24 h | actives 1.3% (n = 330,000) | inhibition, % at 20 µM;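 active = growth inhibition of the mutant yeast at or above 50%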;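 note: temperature-sensitive mutant grown at 25 °C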
NLRP3 yeast inh – inhibitors of NALP3 inflammasome in yeast. Yeast reconstituted NLRP3/ASC/caspase-1, beta-gal luminescence, 24 h. inhibition, % at 10 µM. actives 0.39% (n = 330,000);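 active = inhibition of 50% or more; inactive = inhibition below 50%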
TIM10 inh – growth inhibitors of TIM10 yeast strain | S. cerevisiae TIM10 strain growth, BacTiter-Glo luminescence, 24 h | actives 1.4% (n = 330,000) | inhibition, % at 10 µM | AID 463195;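 active = inhibition of 40% or more at the single tested concentration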;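 note: wild-type TIM10 isogenic control strain grown at permissive 25 °C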
PfHsp90 yeast 2 – inhibits growth of yeast expressing Plasmodium falciparum Hsp90 | inhibition, % at 9.4 µM | S. cerevisiae expressing PfHsp90, BacTiter-Glo ATP, 48 h; yeast lacking PDR1 and PDR3 efflux regulators | actives 0.32% (n = 310,000);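 active = every replicate shows inhibition above about 80%, whatever the replicate mean, limit read from the data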
NALP3 confirm – confirmation of NALP3 inhibitors in yeast; inhibition, % at 10 µM; yeast expressing human NALP3, luminescence; AID 435006; actives 81% (n = 1,300); shares compounds with NLRP3 yeast inh; in the data active = inhibition above about 48%
Casp1-ASC yeast – counter-screen for NALP3 inhibitors: yeast caspase-1-ASC; shares compounds with NLRP3 yeast inh; yeast expressing Caspase-1-ASC, luminescence counter screen; inhibition, % at 10 µM; actives 66% (n = 1,000)
NALP3 retest – retest-confirmed inhibitor of NALP3 in yeast; shares compounds with NLRP3 yeast inh; yeast expressing human NALP3, luminescence read-out; inhibition, % at 10 µM; actives 53% (n = 1,000)
tim10-1 conf – tim10-1 yeast growth inhibition, confirmed. AID 463213. actives 56% (n = 7,400). S. cerevisiae tim10-1 ts strain growth, BacTiter-Glo, 24 h. shares compounds with tim10-1 inh. inhibition, % at 20 µM;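 active = inhibition of yeast growth at or above a set limit in either of two repeat tests at 20 µM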;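 note: tim10-1 mutant grown at permissive 25 °C to find synthetic lethal compounds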
TIM10 conf – TIM10 yeast growth inhibition, confirmed. S. cerevisiae tim10 strain growth, BacTiter-Glo luminescence, 24 h. AID 463215. shares compounds with TIM10 inh. actives 63% (n = 4,600). inhibition, % at 10 µM;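 active = inhibition of yeast growth at or above a set limit in either of two replicates at 10 µM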; note: this counterscreen used the strain with wild-type TIM10
tim23-1 confirm – confirmation of tim23-1 mutant yeast growth inhibitors. shares compounds with tim23-1 inh. S. cerevisiae tim23-1 growth, BacTiter-Glo luminescence, 24 h. inhibition, % at 20 µM. actives 83% (n = 4,400);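 active = inhibition above about 39% in either of two replicate wells at 20 µM, limit read from the data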;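 note: temperature-sensitive tim23-1 mutant grown at 25 °C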
A number is an active result; n = inactive; x = not tested or not shown; + = active, no number. Most compounds without a hit are left out; they make up all but 4.6% or so of the library. Cut-off read from the data, not from the text of the source, unless noted: active = inhibition above about 50%; inactive = the rest.

SMILES	SKKanGAS inh	tim10-1 inh	tim23-1 inh	NLRP3 yeast inh	TIM10 inh	PfHsp90 yeast 2	NALP3 confirm	Casp1-ASC yeast	NALP3 retest	TIM10 conf	tim23-1 confirm	others
NC(=S)N/N=C/c1ccc(C23CC4CC(CC(C4)C2)C3)cc1	100	n	75	64	n	x	n	x	x	x	68
O=C(Nc1csc(Cl)c1)c1ccccc1	n	n	56	80	43	n	81	86	79	41	69
O=C1NCCCC1C(=O)N/N=C/c1cccc(O)c1 (centres undefined)	n	n	n	n	n	n	x	x	x	x	x
CC(C)(C)n1nc(-c2ccc(Cl)cc2)c2c(N)ncnc21	n	n	63	88	50	n	94	95	90	47	62
CCN(CC(=O)NCc1cccs1)C(=O)c1cc(S(=O)(=O)NCc2ccccc2)ccc1C	n	n	n	n	n	n	x	x	x	x	x
O=C(Nc1ccccc1)Nc1cccc(C(F)(F)F)c1	n	n	n	n	n	n	x	x	x	x	x
Cc1nc2nc(-c3cccs3)[nH]c2cc1Br	n	n	61	54	n	n	76	60	63	x	55
Nc1ccc(Nc2nc3ccccc3[nH]2)cc1	n	n	n	n	n	n	x	x	x	x	x
CC(C)(C)n1nc(-c2ccc(F)cc2)c2c(N)ncnc21	n	n	73	93	69	n	93	96	92	51	61
CCC1CCC2(CC1)NC(=O)N(CC(=O)N1CCc3ccccc31)C2=O (centres undefined)	x	n	n	n	n	n	x	x	x	x	x
Cc1ccc(C(=O)NC2CCN(CC(=O)NC3CCC(C)CC3)CC2)cc1 (centres undefined)	n	n	n	n	n	n	x	x	x	x	x
Nc1ccc2nc(SCc3ccccc3F)sc2c1	n	n	63	52	n	n	n	x	x	x	43
Cc1ccc(-c2csc(NC(=O)/C=C/c3ccco3)c2C(=O)O)cc1	n	76	79	83	81	n	90	90	84	79	89	tim10-1 conf=74
Cc1ccc(-c2csc(NC(=O)c3cccc(C)c3)c2C(=O)O)cc1	n	72	83	65	83	n	70	66	61	90	89	tim10-1 conf=84
CCOc1ccc(NS(=O)(=O)c2csc(C(N)=O)c2)cc1	n	n	n	n	n	n	x	x	x	x	x
CCOC(=O)C1CCC/C1=N\NC(=O)CN(c1cc(OC)ccc1OC)S(=O)(=O)c1ccccc1 (centres undefined)	n	n	n	n	n	n	x	x	x	x	x
O=C1c2cccc3c(N4CCCCC4)ccc(c23)C(=O)N1c1ccccn1	n	n	n	n	n	n	x	x	x	x	x
O=C(NC1=NCCS1)c1sc2ccccc2c1Cl	n	n	73	52	46	n	63	x	x	37	80
CCCNC(=O)c1ccc(-c2nc3ccccc3s2)s1	n	n	56	58	55	n	76	n	n	33	77
O=C(Nc1cccc(Cl)c1)C1CCCCC1	x	n	66	50	n	n	55	n	n	x	69
Cc1cccnc1NC(=O)c1ccc(OCc2c(C)noc2C)cc1	n	n	n	n	n	n	x	x	x	x	x
O=C(O)c1ccccc1C(=O)N1CCc2c([nH]c3ccccc23)C1C(F)(F)F (centres undefined)	n	n	n	n	n	x	x	x	x	x	x
Cc1ccc2nc(NC(=O)CSc3nc(=O)n(CCN(C)C)c4c3CCCC4)sc2c1	n	n	n	n	n	n	x	x	x	x	x
COc1cccc(NC(=O)c2ccccc2)c1	x	n	57	53	n	n	72	n	54	x	64
O=C(C[n+]1ccccc1)N/N=C/c1cc(Br)cc(Br)c1O	102	n	68	78	56	n	53	87	77	68	69
SMILES	SKKanGAS inh	tim10-1 inh	tim23-1 inh	NLRP3 yeast inh	TIM10 inh	PfHsp90 yeast 2	NALP3 confirm	Casp1-ASC yeast	NALP3 retest	TIM10 conf	tim23-1 confirm	others
Cc1ccc(C(=O)OCC(=O)c2c[nH]c3ccccc23)cc1	n	n	n	n	n	n	x	x	x	x	x
O=C(CCl)Nc1ncc(S(=O)(=O)c2ccc([N+](=O)[O-])cc2)s1	x	n	n	n	n	n	x	x	x	x	x
O=C(Nc1cccc(Cl)c1)c1ccccc1	x	n	62	83	58	n	93	91	83	57	76
Cc1ccc(-c2csc(NC(=O)c3ccc(Br)cc3)c2C(=O)O)cc1	n	81	84	91	82	n	96	95	88	93	89	tim10-1 conf=82
CC(C)c1ccc(-c2csc(NC(=O)c3cccs3)c2C(=O)O)cc1	n	76	67	71	81	n	84	76	74	92	89	tim10-1 conf=86
COc1cccc(N2CCN(CC(=O)Nc3nc(C)c(C(=O)N(C)C)s3)CC2)c1	n	n	n	n	n	n	x	x	x	x	x
Oc1ccc(Br)cc1-c1cc(-c2ccccc2Cl)[nH]n1	n	n	n	n	n	n	x	x	x	x	x
CNC(=O)c1c(NC(=O)CCS(=O)(=O)c2ccc(C)cc2)sc2c1CCN(C(=O)OC)C2	n	n	n	n	n	n	x	x	x	x	x
CCOC(=O)c1cccc(NC(=O)c2cccs2)c1	n	n	57	61	65	n	79	51	53	57	80
CCN(CC)c1ccc(/C=C2\SC(=O)N(C(C)C)C2=O)o1	n	62	60	52	57	x	n	56	n	64	74	tim10-1 conf=44
Cc1csc(=Nc2cccnc2)n1CC1CCCCC1	n	n	n	n	n	n	n	x	x	x	x
COc1ccc(C(=O)/C=C2/C(=O)Nc3ccccc32)c(OC)c1	n	50	70	69	68	n	82	76	80	67	n	tim10-1 conf=59
O=C(CCN1C(=O)[C@@H]2Cc3ccccc3CN2C1=O)NCc1ccc(Cl)cc1	n	n	n	n	n	n	x	x	x	x	x
COc1ccc(N=C2S/C(=C\c3ccc(OCC(=O)O)cc3)C(=O)N2CCc2c[nH]c3ccccc23)cc1	n	n	n	n	n	n	x	x	x	x	x
COc1cc(-c2c(C#N)c(N)nc3c2CCCC3)ccc1O	n	n	n	n	n	n	x	x	x	x	x
C=CCOc1ccccc1C(=O)/C=C1/C(=O)Nc2ccccc21	n	50	89	59	80	n	75	53	59	64	n	tim10-1 conf=+
O=C(Nc1ccc(F)cc1F)c1ccc(-n2cccn2)c([N+](=O)[O-])c1	n	n	n	n	n	n	x	x	x	x	x

Screens: PubChem BioAssay, several laboratories
